# Data taken from PubChem BioAssay (NCATS).
# Inconclusive results are not listed. A call without a number means that no potency is given here. Activity calls are given as the source filed them. The call rests on the fitted dose curve; in most records, active means well fitted inhibition curve with a large enough effect; inconclusive means small, poorly fitted or top-dose-only effect; inactive means flat fitted curve, though single readings scatter.
# Test system: Zika virus NS2B-NS3 protease
# Experiment: Primary screen GU AMC qHTS for Zika virus inhibitors (AID 1347154); further: nearly all actives have a fitted effect of over 70% in size
# Settings: Zika NS2B-NS3 unlinked protease, AMC fluorogenic substrate; series mostly up to 54.1 µM
# Summary of the method: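 Fluorogenic AMC-substrate cleavage by noncovalent NS2B-NS3 protease complex (25 nM, pH 8.0 Tris buffer with Tween 20) followed for 15 minutes at room temperature (~20% conversion). Percent inhibition from ex340/em450 signal change, fitted by 4-parameter Hill equation.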
row,SMILES,Potency
1,COc1ccc(CCN2CCN(CCCc3ccccc3)CC2)cc1OC,inactive
2,C[C@@H]1CN(Cc2ccc(F)cc2)[C@@H](C)CN1C(=O)c1cc2c(C(=O)C(=O)N(C)C)cn(C)c2cc1Cl,inactive
3,CCCn1c(=O)c2[nH]c(C34CC5CC3C[C@@H](C5)C4)nc2n(CCC)c1=O,inactive
4,CN(C)C(=O)c1ccc(S(=O)(=O)c2ccc(NC(=O)[C@@](C)(O)C(F)(F)F)c(Cl)c2)cc1,inactive
5,O=C1CCCC2=C1C(c1[nH]ncc1Cl)N=C(Nc1nc3ccccc3o1)N2 (stereo not given),inactive
6,Clc1ccc(Nc2nnc(Cc3ccncc3)c3ccccc23)cc1,inactive
7,CC1(C)CNc2cc(NC(=O)c3cccnc3NCc3ccncc3)ccc21,inactive
8,Cc1csc(NC(=O)c2sc3nc4c(c(C(F)(F)F)c3c2N)CCC4)n1,inactive
9,CN(C(=O)c1ccc(F)cc1C(F)(F)F)C1CCN(c2nnc(-c3ccnn3C)c3ccccc23)CC1,inactive
10,CS(=O)(=O)Oc1ccc2c(NC(N)=O)c(C(=O)c3ccc(Cl)cc3Cl)oc2c1,inactive
11,O=C(Nc1cccnc1)N1CCC(Cc2cccc(Oc3ccc(C(F)(F)F)cn3)c2)CC1,inactive
12,CS(=O)(=O)c1cccc(CNc2nc(Nc3ccc4c(c3)CCC(=O)N4)ncc2C(F)(F)F)c1,inactive
13,O=C(C=Cc1ccc(/C=C/C(=O)Nc2ccc(C3=NCCN3)cc2)cc1)Nc1ccc(C2=NCCN2)cc1,inactive
14,CCCS(=O)(=O)Nc1ccc(F)c(C(=O)c2c[nH]c3ncc(-c4ccc(Cl)cc4)cc23)c1F,inactive
15,Cn1cnc2c(F)c(Nc3ccc(Br)cc3Cl)c(C(=O)NOCCO)cc21,inactive
